From PubChem BioAssay (NCI)
The panel holds about 83,000 compounds, 20% with a hit somewhere; the sample as a whole holds those more often.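 Cell lines were cultured in 96-well plates, exposed to a single compound concentration, and assessed for percent growth 48 hours later.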 Activity calls are given as the source filed them. The calls were made as follows: active = growth percent below 10; inactive = the rest.

How the values were obtained:
Assay in all cases: NCI-60 one-dose screen, 48 h (100 = growth as untreated, 0 = no growth, -100 = all killed)
Settings in all cases: 10 µM unless noted
SK-MEL-2 melanoma = test system: SK-MEL-2 melanoma
EKVX NSCLC = test system: EKVX NSCLC
SN12C renal = test system: SN12C renal
UO-31 renal = test system: UO-31 renal
TK-10 renal = test system: TK-10 renal
ACHN renal = test system: ACHN renal
CAKI-1 renal = test system: CAKI-1 renal
A498 renal = test system: A498 renal
CCRF-CEM leukemia = test system: CCRF-CEM leukemia
MOLT-4 leukemia = test system: MOLT-4 leukemia
SR leukemia = test system: SR leukemia
RPMI-8226 leukemia = test system: RPMI-8226 leukemia
OVCAR-8 ovarian = test system: OVCAR-8 ovarian
OVCAR-5 ovarian = test system: OVCAR-5 ovarian
OVCAR-4 ovarian = test system: OVCAR-4 ovarian
SK-OV-3 ovarian = test system: SK-OV-3 ovarian
IGROV1 ovarian = test system: IGROV1 ovarian
OVCAR-3 ovarian = test system: OVCAR-3 ovarian
HS 578T breast = test system: HS 578T breast
NCI/ADR-RES ovarian = test system: NCI/ADR-RES ovarian

Measured: growth

CCN(CC)CCOc1ccc(C(=C(C)c2ccc(OC)cc2)c2ccc(OCCN(CC)CC)cc2)cc1
inactive: EKVX NSCLC 39.1% | SN12C renal 34.6% | TK-10 renal 18.8% | OVCAR-5 ovarian 18.8% | SK-OV-3 ovarian 96.4% | NCI/ADR-RES ovarian 25.3%
active: SK-MEL-2 melanoma -36.7% | UO-31 renal -75.1% | ACHN renal -34.1% | CAKI-1 renal -18.2% | A498 renal -29% | CCRF-CEM leukemia -10.8% | MOLT-4 leukemia 1.17% | SR leukemia -37.3% | RPMI-8226 leukemia -43.7% | OVCAR-8 ovarian 10% | OVCAR-4 ovarian -24.4% | IGROV1 ovarian 0.0725% | OVCAR-3 ovarian -4.04% | HS 578T breast -21.8%

Fc1cc(F)cc(NNC(=S)c2ccccc2)c1
inactive: SK-MEL-2 melanoma 76% | EKVX NSCLC 39.7% | UO-31 renal 26.4% | TK-10 renal 92.3% | ACHN renal 55.4% | CAKI-1 renal 56.2% | A498 renal 14.4% | CCRF-CEM leukemia 24.2% | MOLT-4 leukemia 25.1% | SR leukemia 23.2% | RPMI-8226 leukemia 15.6% | OVCAR-8 ovarian 41% | OVCAR-5 ovarian 91.8% | OVCAR-4 ovarian 49.1% | SK-OV-3 ovarian 28.1% | IGROV1 ovarian 57.2% | HS 578T breast 61.3% | NCI/ADR-RES ovarian 55.2%
active: SN12C renal 9.96%

O=C(O)c1ccc(-n2c(=O)n(-c3cccc(C(F)(F)F)c3)c(=O)c3cc(-c4ccc(F)cc4F)ccc32)cc1
active: SK-MEL-2 melanoma -32% | EKVX NSCLC 5.67% | SN12C renal -5.12% | UO-31 renal 8.03% | TK-10 renal 4.33% | ACHN renal 1.36% | CAKI-1 renal -6.76% | A498 renal -20.5% | MOLT-4 leukemia 4.7% | SR leukemia 8.91% | RPMI-8226 leukemia -7.92% | SK-OV-3 ovarian 2.5% | HS 578T breast -4.81% | NCI/ADR-RES ovarian 3.12%
inactive: CCRF-CEM leukemia 19.5% | OVCAR-8 ovarian 13.9% | OVCAR-5 ovarian 24.8% | OVCAR-4 ovarian 31.2% | IGROV1 ovarian 17.8%

COc1ccc2c(c1)C=CC1(O2)Oc2ccc(OC)cc2C=C1C (stereo unspecified)
active: A498 renal 7.58% | CCRF-CEM leukemia 7.74% | MOLT-4 leukemia 9.45% | NCI/ADR-RES ovarian 9.17%
inactive: SK-MEL-2 melanoma 47.3% | EKVX NSCLC 47.3% | SN12C renal 51.9% | UO-31 renal 44.9% | TK-10 renal 98% | ACHN renal 38% | CAKI-1 renal 30.3% | SR leukemia 11.3% | RPMI-8226 leukemia 19% | OVCAR-8 ovarian 17.5% | OVCAR-5 ovarian 29.7% | OVCAR-4 ovarian 74.6% | SK-OV-3 ovarian 57.2% | IGROV1 ovarian 24.5% | HS 578T breast 22.3%

CC(=O)N1N=C(c2cc3ccccc3oc2=O)CC1c1cn(-c2ccccc2)nc1-c1ccc(C)cc1 (stereo unspecified)
inactive: SK-MEL-2 melanoma 108% | EKVX NSCLC 98.3% | SN12C renal 98.8% | UO-31 renal 83.2% | TK-10 renal 105% | ACHN renal 97.8% | CAKI-1 renal 92% | A498 renal 101% | CCRF-CEM leukemia 102% | MOLT-4 leukemia 108% | SR leukemia 101% | RPMI-8226 leukemia 102% | OVCAR-8 ovarian 97.3% | OVCAR-5 ovarian 94.1% | OVCAR-4 ovarian 94.4% | SK-OV-3 ovarian 95.2% | IGROV1 ovarian 108% | HS 578T breast 93.7% | NCI/ADR-RES ovarian 96.1%

COc1cc(C(=O)c2cc(C(C)=O)c3ccc(C)cn23)cc(OC)c1OC
inactive: SK-MEL-2 melanoma 37.5% | EKVX NSCLC 46.5% | SN12C renal 42.4% | UO-31 renal 44% | TK-10 renal 76.3% | ACHN renal 51.3% | CAKI-1 renal 34.3% | A498 renal 38.3% | CCRF-CEM leukemia 47.1% | MOLT-4 leukemia 28.5% | SR leukemia 26.9% | RPMI-8226 leukemia 54.6% | OVCAR-8 ovarian 50.6% | OVCAR-5 ovarian 59.5% | OVCAR-4 ovarian 79.7% | SK-OV-3 ovarian 77.4% | IGROV1 ovarian 41.9% | OVCAR-3 ovarian 28% | HS 578T breast 59% | NCI/ADR-RES ovarian 18.4%

COc1cccc2c1[C@H](OC)[C@]13O[C@@]1(C2=O)[C@H](O)[C@H](C)[C@@](O)(C(=O)[C@@H]1O[C@H]1C)[C@@H]3O
active: SK-MEL-2 melanoma -55.7% | EKVX NSCLC -39.5% | SN12C renal -8.82% | UO-31 renal -16.1% | TK-10 renal -22.6% | ACHN renal 1.83% | CAKI-1 renal -23.4% | A498 renal -82.4% | CCRF-CEM leukemia -20.3% | MOLT-4 leukemia -39.8% | SR leukemia -30% | RPMI-8226 leukemia -27.5% | OVCAR-8 ovarian -13.2% | OVCAR-5 ovarian 6.04% | OVCAR-4 ovarian -13.3% | SK-OV-3 ovarian -10.4% | IGROV1 ovarian 7.69% | HS 578T breast -30% | NCI/ADR-RES ovarian -23%

CCn1c2ccc(/C=N/N(C)S(=O)(=O)CCN(C)C)cc2c2cc(/C=N/N(C)S(=O)(=O)CCN(C)C)ccc21
inactive: SK-MEL-2 melanoma 107% | EKVX NSCLC 94.7% | SN12C renal 33.3% | UO-31 renal 47.5% | TK-10 renal 142% | ACHN renal 70.2% | CAKI-1 renal 48.1% | A498 renal 85.3% | CCRF-CEM leukemia 19.4% | MOLT-4 leukemia 15.1% | RPMI-8226 leukemia 65.2% | OVCAR-8 ovarian 48.9% | OVCAR-5 ovarian 82.6% | OVCAR-4 ovarian 69.2% | SK-OV-3 ovarian 106% | HS 578T breast 76.8% | NCI/ADR-RES ovarian 54.7%
active: SR leukemia 2.12% | IGROV1 ovarian 2.68%

CCNC(=O)Oc1ccc(/C(=C(/C)c2ccc(Cl)cc2)c2ccc(OCCN3CCCCCC3)cc2)cc1
active: UO-31 renal -9.5% | SR leukemia -5.81% | RPMI-8226 leukemia -14.9% | HS 578T breast -3.08%
inactive: SK-MEL-2 melanoma 64.2% | EKVX NSCLC 56.1% | SN12C renal 36.7% | TK-10 renal 84.5% | ACHN renal 42.1% | CAKI-1 renal 10.3% | A498 renal 64.7% | CCRF-CEM leukemia 12.7% | MOLT-4 leukemia 13% | OVCAR-8 ovarian 51.5% | OVCAR-5 ovarian 53.5% | OVCAR-4 ovarian 43.4% | SK-OV-3 ovarian 63.2% | IGROV1 ovarian 49.5% | NCI/ADR-RES ovarian 38.1%

Cc1cc2nc3c4cc(C#N)ccc4n(CCN(C)C)c3nc2cc1C
active: SK-MEL-2 melanoma -86.7% | EKVX NSCLC -7.83% | SN12C renal 2.81% | UO-31 renal -27.9% | TK-10 renal -2.16% | ACHN renal -13.7% | CAKI-1 renal -27.3% | A498 renal -44% | CCRF-CEM leukemia 3.32% | MOLT-4 leukemia 3.23% | SR leukemia 0.51% | RPMI-8226 leukemia -17.7% | OVCAR-8 ovarian -33.2% | OVCAR-5 ovarian 6.4% | OVCAR-4 ovarian 0.732% | SK-OV-3 ovarian -4.4% | IGROV1 ovarian -1.99% | HS 578T breast -15% | NCI/ADR-RES ovarian 5.29%

CNC(=O)c1cc(N2CCc3cc(NC(=O)Nc4ccc(N5CCOCC5)c(C(F)(F)F)c4)ccc32)ccn1
inactive: SK-MEL-2 melanoma 45.6% | EKVX NSCLC 59.6% | SN12C renal 15% | UO-31 renal 16.9% | TK-10 renal 80.8% | ACHN renal 26.3% | CAKI-1 renal 44.3% | A498 renal 60% | CCRF-CEM leukemia 25.1% | MOLT-4 leukemia 22.9% | SR leukemia 14.4% | RPMI-8226 leukemia 16% | OVCAR-8 ovarian 23.5% | OVCAR-5 ovarian 57.4% | OVCAR-4 ovarian 41.4% | SK-OV-3 ovarian 80% | IGROV1 ovarian 37.3% | NCI/ADR-RES ovarian 16.8%
active: HS 578T breast -0.517%

Brc1ccc(-c2cc(-c3ccc4c(c3)OCCO4)n[nH]2)s1
inactive: SK-MEL-2 melanoma 55.3% | EKVX NSCLC 48.4% | SN12C renal 54.3% | UO-31 renal 44.5% | TK-10 renal 105% | ACHN renal 47.9% | CAKI-1 renal 31.7% | A498 renal 40.3% | CCRF-CEM leukemia 18.1% | MOLT-4 leukemia 19.3% | SR leukemia 17.7% | RPMI-8226 leukemia 13.4% | OVCAR-8 ovarian 36% | OVCAR-5 ovarian 58.1% | OVCAR-4 ovarian 71.7% | SK-OV-3 ovarian 55.1% | IGROV1 ovarian 34.6% | HS 578T breast 51.4%
active: NCI/ADR-RES ovarian 6.64%

CC[C@]12CC(C(=O)OC)=C3Nc4ccccc4[C@@]34CCN(C14)[C@@H]1c3cc4c(cc3O[C@@H]1[C@H]2O)NC1=C(C(=O)OC)C[C@@]2(CC)C3N(CC[C@@]143)C[C@H]1O[C@H]12 (stereo partly specified)
inactive: SK-MEL-2 melanoma 40.8% | EKVX NSCLC 26.1% | SN12C renal 31.1% | ACHN renal 11.1% | CCRF-CEM leukemia 12.6% | MOLT-4 leukemia 14% | OVCAR-8 ovarian 24.4% | OVCAR-5 ovarian 38.6% | OVCAR-4 ovarian 33.2% | SK-OV-3 ovarian 27.9% | IGROV1 ovarian 15.9% | HS 578T breast 12.2%
active: UO-31 renal 7.33% | TK-10 renal 6.66% | CAKI-1 renal 8.4% | A498 renal -46.1% | SR leukemia 6.59% | RPMI-8226 leukemia -3% | NCI/ADR-RES ovarian 1.07%

CC(C)Sc1nc(-c2ccccc2)c(C#N)c(N2CCOCC2)n1
inactive: SK-MEL-2 melanoma 128% | EKVX NSCLC 69.8% | SN12C renal 28.1% | UO-31 renal 17.9% | TK-10 renal 106% | CAKI-1 renal 52.1% | A498 renal 65.6% | CCRF-CEM leukemia 75.3% | MOLT-4 leukemia 93.5% | SR leukemia 78.9% | RPMI-8226 leukemia 90.7% | OVCAR-8 ovarian 69.3% | OVCAR-5 ovarian 59.8% | SK-OV-3 ovarian 86.8% | HS 578T breast 50% | NCI/ADR-RES ovarian 71.1%
active: ACHN renal -6.39% | OVCAR-4 ovarian 2.36% | IGROV1 ovarian 5.14%

COc1ccc(/C=N/NC(=O)c2c(N)nn(C)c2Nc2ccccc2)cc1
active: SK-MEL-2 melanoma 7.07%
inactive: EKVX NSCLC 69.7% | SN12C renal 57.6% | UO-31 renal 51.2% | TK-10 renal 89.2% | ACHN renal 50% | CAKI-1 renal 39.8% | A498 renal 33.1% | CCRF-CEM leukemia 38.5% | MOLT-4 leukemia 49.4% | SR leukemia 18.9% | RPMI-8226 leukemia 61.6% | OVCAR-8 ovarian 70.8% | OVCAR-5 ovarian 76.9% | OVCAR-4 ovarian 87% | SK-OV-3 ovarian 49.6% | IGROV1 ovarian 39.6% | HS 578T breast 38.1% | NCI/ADR-RES ovarian 33%

CNC(=O)c1cc(N2CCc3cc(NC(=O)Nc4ccc(N5CCN(C)CC5)c(C(F)(F)F)c4)ccc32)ccn1
active: CCRF-CEM leukemia 5.44% | SR leukemia -12.6% | RPMI-8226 leukemia -16.4%
inactive: SK-MEL-2 melanoma 99.4% | EKVX NSCLC 82.3% | SN12C renal 100% | UO-31 renal 88.7% | TK-10 renal 134% | ACHN renal 85.6% | CAKI-1 renal 79.9% | A498 renal 76.9% | MOLT-4 leukemia 17.3% | OVCAR-8 ovarian 95.9% | OVCAR-5 ovarian 95.3% | OVCAR-4 ovarian 83.4% | SK-OV-3 ovarian 107% | IGROV1 ovarian 96.2% | HS 578T breast 61.4% | NCI/ADR-RES ovarian 97.4%
